In one experiment the target is Albumin (Bos taurus) (UniProt P02769). Put plainly: compounds binding labelled BSA control protein – biochemical, small-molecule microarray, Alexa647 label, 635/667 nm fluorescence, artefact control for SMM control protein annotation, profiling panel (AID 1118).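 Note: score merges 667 nm emission intensity and signal-to-noise per printed compound spot.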 As to conditions: BSA-A647 binding, fluorescence 635 nm, higher = more signal.
Experiment [1] is described as follows: probe aXIP binding to arrayed compounds – biochemical, NeuroSMM set, 635/667 nm fluorescence, primary screen (AID 1119).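 Note: probe is the protein aXip251-270 applied at 1 µg/mL to compound-printed slides; binding of probe to printed compounds measured as 667 nm fluorescence plus signal to noise.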 The settings on record: small-molecule microarray, higher = more signal, called active from +8 up or from −8 down.
Experiment [2] can be described thus: probe aNOTCH3 binding on compound microarray – biochemical, small-molecule microarray, 635/667 nm fluorescence, primary screen (AID 1120).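 Note: probe is a biotin-tagged antibody raised against NOTCH3 rather than NOTCH3 protein; score merges spot fluorescence near 667 nm with spot signal to noise.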 As to conditions: higher = more signal.
The nature of experiment [3]: probe aNOTCH2 binding on compound microarray – biochemical, small-molecule microarray, 635/667 nm fluorescence, primary screen (AID 1121).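 Note: score merges feature fluorescence read at 667 nm with its signal to noise.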 As to conditions: higher = more signal.
Experiment [4] has as its target Carbonic anhydrase 2 (Homo sapiens) (UniProt P00918). Put plainly: compounds binding carbonic anhydrase 2 – biochemical, small-molecule microarray, Alexa647-labelled CAII, profiling panel (AID 1122). As to conditions: CAII-A647 binding fluorescence, higher = more signal.
The nature of experiment [5]: COS7 lysate on small-molecule microarray, probe aHis, 635 nm (AID 1123).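 Note: z-score combines 667nm fluorescence intensity with signal-to-noise per printed compound spot.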 As to conditions: COS7 cell lysate, fluorescence, higher = more signal.
Experiment [6] can be described thus: probe aLAP1 signal on lysate-treated microarray – cell lysate, small-molecule microarray, COS7 lysate, primary screen (AID 1124).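 Note: lysate comes from COS7 cells expressing LAP1 and is applied at 0.3 µg/mL; score merges spot fluorescence near 667 nm with signal-to-noise over triplicate slides.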 The settings on record: probe aLAP1, fluorescence, higher = more signal.
The test system of another experiment is Sam68 (KHDRBS1). Put plainly: compounds binding KHDRBS1 protein – biochemical, small-molecule microarray, 635 nm fluorescence, primary screen (AID 1125).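 Note: score merges 667 nm channel intensity with signal to noise over triplicate slides.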 The settings on record: higher = more signal.
For experiment [7], the system named is Chordin-like protein 2 (CHRDL2). Put plainly: compounds binding chordin-like 2 – biochemical, small-molecule microarray, 635 nm fluorescence, primary screen (AID 1126).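 Note: printed compound slides probed with Chrdl2 protein at 4 µg/mL for 1 h at 4 C; score merges 667 nm emission intensity with signal to noise over three replicate slides.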 The settings on record: fluorescence 635 nm, higher = more signal.
The target of experiment [8] is Concanavalin-A (Canavalia ensiformis) (UniProt P02866). Put plainly: compounds binding concanavalin A lectin – biochemical, small-molecule microarray, Alexa647 label, 635 nm, artefact control for SMM control protein annotation, primary screen (AID 1127).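 Note: z combines 667 nm emission intensity with signal-to-noise across three replicate slides.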 The settings on record: ConA-A647 binding fluorescence, higher = more signal.
Concanavalin-A (Canavalia ensiformis), sequence (P02866 whole entry, looked up): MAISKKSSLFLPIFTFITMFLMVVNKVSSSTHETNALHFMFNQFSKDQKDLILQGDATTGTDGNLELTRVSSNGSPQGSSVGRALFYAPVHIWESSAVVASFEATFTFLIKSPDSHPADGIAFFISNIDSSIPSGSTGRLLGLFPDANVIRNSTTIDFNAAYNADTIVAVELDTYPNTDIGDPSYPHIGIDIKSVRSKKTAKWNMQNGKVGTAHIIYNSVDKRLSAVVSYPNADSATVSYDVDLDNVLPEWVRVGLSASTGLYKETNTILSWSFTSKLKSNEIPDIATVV
A short description of experiment [9]: compounds binding Alexa647 anti-His antibody – biochemical, small-molecule microarray, 635 nm fluorescence, artefact control for SMM control protein annotation, primary screen (AID 1128).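 Note: score merges feature fluorescence with signal-to-noise for each printed compound spot.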 The settings on record: higher = more signal.
Experiment [10] has as its system Human papillomavirus type 1a E7 protein (residues 1-88). Put plainly: HPV1a E7 small-molecule binders, primary screen, biochemical, small-molecule microarray, residues 1-88, 635 nm (AID 1129). As to conditions: small-molecule microarray binding, fluorescence 635 nm; higher = more signal.
Experiment [11] deals with Focal adhesion kinase 1 (Homo sapiens) (UniProt Q05397). Put plainly: PTK2 protein binding on printed compound slides – biochemical, small-molecule microarray, 635/667 nm fluorescence, BSA, DTT, primary screen (AID 1130).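 Note: composite of spot emission at 667 nm and signal to noise over triplicate slides.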 As to conditions: 635 nm fluorescence, higher = more signal.
Focal adhesion kinase 1 (Homo sapiens), sequence (Q05397 whole entry, looked up): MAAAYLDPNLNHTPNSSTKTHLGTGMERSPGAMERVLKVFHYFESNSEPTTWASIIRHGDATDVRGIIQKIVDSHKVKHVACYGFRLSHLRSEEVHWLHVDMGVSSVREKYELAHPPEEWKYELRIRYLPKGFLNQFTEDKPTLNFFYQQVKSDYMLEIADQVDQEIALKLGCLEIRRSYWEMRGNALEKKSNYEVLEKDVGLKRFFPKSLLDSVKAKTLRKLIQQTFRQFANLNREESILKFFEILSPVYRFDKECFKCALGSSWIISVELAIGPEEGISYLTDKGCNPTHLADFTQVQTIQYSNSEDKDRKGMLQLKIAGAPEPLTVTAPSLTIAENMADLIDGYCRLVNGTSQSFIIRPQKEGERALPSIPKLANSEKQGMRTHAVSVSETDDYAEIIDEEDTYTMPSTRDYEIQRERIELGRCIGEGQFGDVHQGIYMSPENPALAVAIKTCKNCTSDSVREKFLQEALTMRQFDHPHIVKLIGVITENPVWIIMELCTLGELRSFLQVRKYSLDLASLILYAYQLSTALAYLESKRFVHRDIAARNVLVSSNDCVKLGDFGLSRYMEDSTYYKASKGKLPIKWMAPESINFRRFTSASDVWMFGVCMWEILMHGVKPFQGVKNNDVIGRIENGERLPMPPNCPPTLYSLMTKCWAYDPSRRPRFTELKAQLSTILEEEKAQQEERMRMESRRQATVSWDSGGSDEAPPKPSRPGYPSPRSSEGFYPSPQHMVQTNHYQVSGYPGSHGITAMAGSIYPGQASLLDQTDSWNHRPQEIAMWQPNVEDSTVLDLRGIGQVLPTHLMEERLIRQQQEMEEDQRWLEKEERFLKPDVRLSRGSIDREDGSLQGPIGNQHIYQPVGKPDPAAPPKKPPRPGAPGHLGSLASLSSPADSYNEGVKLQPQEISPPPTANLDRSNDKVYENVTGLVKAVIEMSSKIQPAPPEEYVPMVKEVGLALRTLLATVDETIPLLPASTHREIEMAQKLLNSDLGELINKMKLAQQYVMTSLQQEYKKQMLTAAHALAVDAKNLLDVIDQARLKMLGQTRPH
Experiment [12] relates to Fibrinogen (Alexa647-labelled). Put plainly: Alexa647-fibrinogen binding to printed small molecules – biochemical, small-molecule microarray, 635/667 nm fluorescence, artefact control for SMM control-protein annotation, profiling panel (AID 1131).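 Note: z-score merges 667 nm fluorescence with per-spot signal-to-noise over triplicate slides.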 The settings on record: fibrinogen-A647 binding fluorescence, higher = more signal.
In experiment [13] the target is Follistatin (Homo sapiens) (UniProt P19883). Put plainly: FST protein binding to printed compounds – biochemical, small-molecule microarray, 635/667 nm fluorescence, primary screen (AID 1132). The settings on record: 635 nm fluorescence, higher = more signal.
Follistatin (Homo sapiens), sequence (P19883 whole entry, looked up): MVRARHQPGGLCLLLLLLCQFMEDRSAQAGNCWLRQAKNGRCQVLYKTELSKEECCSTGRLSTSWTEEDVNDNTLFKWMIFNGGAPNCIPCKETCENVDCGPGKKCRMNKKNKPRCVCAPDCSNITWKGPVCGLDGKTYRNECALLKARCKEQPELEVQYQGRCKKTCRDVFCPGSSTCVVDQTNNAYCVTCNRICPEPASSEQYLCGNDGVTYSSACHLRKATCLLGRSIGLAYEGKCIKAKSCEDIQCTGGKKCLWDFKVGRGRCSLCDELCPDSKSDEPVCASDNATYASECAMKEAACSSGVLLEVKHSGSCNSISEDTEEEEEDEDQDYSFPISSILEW
Experiment [14] concerns the target Fibroblast growth factor 2 (Homo sapiens) (UniProt P09038). Put plainly: basic fibroblast growth factor binding to printed compounds – biochemical, small-molecule microarray, 635/667 nm fluorescence, primary screen (AID 1133). As to conditions: FGF2, fluorescence 635/667, higher = more signal.
Experiment [15] in a line: JC-1 mitochondrial potential readout, lung cancer cells – cell-based, A549, JC-1 fluorescence, basal, 24 h, 100 nL, profiling panel (AID 1138).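 Note: A549 lung adenocarcinoma cells under basal conditions with no added stimulus; test concentration not given here.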 As to conditions: higher = more signal.
A further experiment has as its system Lefty1. Put plainly: Lefty1 protein binding to printed compounds – biochemical, small-molecule microarray, 635/667 nm fluorescence, primary screen (AID 1139). As to conditions: fluorescence 635/667, higher = more signal.
Experiment [16] concerns wheat germ agglutinin (Triticum aestivum), Alexa647-labelled. Put plainly: Alexa647-WGA lectin binding to printed small molecules – biochemical, small-molecule microarray, 635/667 nm fluorescence, artefact control for SMM control-protein annotation, profiling panel (AID 1140).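 Note: score merges 667 nm feature emission with signal to noise over triplicate slides.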 The settings on record: WGA-A647 binding, 635 nm fluorescence, higher = more signal.
The target of experiment [17] is Luciferin 4-monooxygenase (Photinus pyralis) (UniProt P08659). Put plainly: inhibition of purified Photinus pyralis luciferase – biochemical, luminescence, purified enzyme, 2006 set, primary screen (AID 1141).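 Note: cell-free assay with purified firefly luciferase at 100 ng per well in PBS; test concentration not given here.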 The settings on record: purified firefly luciferase, SteadyGlo luminescence, 30 min; higher = more signal, called active from +8 up or from −8 down.
Luciferin 4-monooxygenase (Photinus pyralis), sequence (P08659 whole entry, looked up): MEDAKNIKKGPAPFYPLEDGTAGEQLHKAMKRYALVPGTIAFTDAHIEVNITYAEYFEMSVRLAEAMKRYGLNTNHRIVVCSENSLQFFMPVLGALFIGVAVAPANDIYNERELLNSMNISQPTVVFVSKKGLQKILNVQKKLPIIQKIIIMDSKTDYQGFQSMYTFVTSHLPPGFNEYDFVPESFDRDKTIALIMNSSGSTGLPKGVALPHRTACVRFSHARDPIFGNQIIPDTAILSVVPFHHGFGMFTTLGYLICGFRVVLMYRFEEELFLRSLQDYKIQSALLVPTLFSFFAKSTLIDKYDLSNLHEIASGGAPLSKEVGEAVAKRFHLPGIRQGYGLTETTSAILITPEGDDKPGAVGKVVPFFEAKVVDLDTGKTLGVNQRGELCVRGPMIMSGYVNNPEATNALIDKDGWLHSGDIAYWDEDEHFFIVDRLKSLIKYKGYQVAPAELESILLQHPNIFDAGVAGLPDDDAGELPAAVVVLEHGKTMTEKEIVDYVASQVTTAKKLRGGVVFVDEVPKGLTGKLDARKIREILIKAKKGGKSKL

Calls of active or inactive are those of the source.

Albumin (Bos taurus), sequence (P02769 whole entry, looked up): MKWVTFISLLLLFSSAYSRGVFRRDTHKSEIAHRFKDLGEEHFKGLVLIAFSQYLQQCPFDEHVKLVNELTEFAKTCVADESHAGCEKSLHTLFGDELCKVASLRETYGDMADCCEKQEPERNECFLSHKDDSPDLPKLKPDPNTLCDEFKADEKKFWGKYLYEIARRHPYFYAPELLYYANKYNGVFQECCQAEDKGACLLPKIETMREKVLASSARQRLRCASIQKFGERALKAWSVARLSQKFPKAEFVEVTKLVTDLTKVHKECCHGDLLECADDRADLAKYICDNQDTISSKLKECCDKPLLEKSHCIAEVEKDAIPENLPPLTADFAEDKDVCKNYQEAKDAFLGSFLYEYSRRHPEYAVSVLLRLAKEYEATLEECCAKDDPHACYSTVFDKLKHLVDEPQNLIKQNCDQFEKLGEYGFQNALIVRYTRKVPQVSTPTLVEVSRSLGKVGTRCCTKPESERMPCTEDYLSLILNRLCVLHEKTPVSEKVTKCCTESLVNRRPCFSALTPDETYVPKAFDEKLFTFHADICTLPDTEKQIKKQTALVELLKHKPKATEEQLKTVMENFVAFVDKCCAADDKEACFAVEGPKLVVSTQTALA
Fibroblast growth factor 2 (Homo sapiens), sequence (P09038 whole entry, looked up): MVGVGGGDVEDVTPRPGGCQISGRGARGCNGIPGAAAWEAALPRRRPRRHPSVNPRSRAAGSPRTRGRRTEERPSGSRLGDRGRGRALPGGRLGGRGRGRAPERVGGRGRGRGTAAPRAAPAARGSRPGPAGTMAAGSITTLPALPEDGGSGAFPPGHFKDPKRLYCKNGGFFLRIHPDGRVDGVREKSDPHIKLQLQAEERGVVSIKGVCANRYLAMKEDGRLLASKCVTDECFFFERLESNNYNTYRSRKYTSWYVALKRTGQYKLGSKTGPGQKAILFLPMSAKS

With `C=C(C(=O)CC[C@H](OC(=O)c1ccccc1-c1ccccc1C(=O)O)c1ccc(CO)o1)C(C)C`, the composite z-score in the experiment with Albumin (Bos taurus) is 0.178; in experiment [2] it was -0.068; in experiment [3], -0.0986; in experiment [4], 0.368; in experiment [5], 0.23; in experiment [6], 1.47. Also, the composite z-score in the experiment with Sam68 (KHDRBS1) was 1.26; in experiment [7], 0.442; in [8] it was 1.07; in experiment [9] it was 2.61; in experiment [10] it was 0.0323; in experiment [11], 0.0321. The composite z-score amounted to 0.531 in [12]; 1.27 in experiment [13]; 1.46 in experiment [14]; 1.04 in the experiment on Lefty1; 0.0123 in experiment [16]. Also, the composite Z-score in [1] was -0.555 (inactive). Also, the results for the z-score in [15] and in [17] were -0.528 and -1.75 (inactive), respectively.

With `COC(=O)C[C@H]1O[C@]2(C(=O)N(Cc3ccccc3)c3ccc(I)cc32)[C@@H](C)[C@@H]1[Si](C)(C)c1ccc(OC)cc1`, the composite z-score was 0.298 with Albumin (Bos taurus); -0.185 in experiment [2]; -0.0956 in [3]; -0.228 in experiment [4]; -0.322 in experiment [5]; -0.0227 in [6]. Also, the composite z-score was -0.879 in the experiment on Sam68 (KHDRBS1); 0.0477 in experiment [7]; -0.0276 in experiment [8]; -0.421 in experiment [9]; -0.807 in experiment [10]; -0.172 in experiment [11]. In addition, the composite z-score is -0.774 in experiment [12]; -0.274 in experiment [13]; -0.222 in [14]; -0.603 in the experiment on Lefty1; 0.322 in [16]. In addition, the composite Z-score in [1] is 0.167 (inactive). For the same molecule, the values for the z-score in experiment [15] and in experiment [17] were 0.0578 and 0.417 (inactive), respectively.

With `CN1C(=O)C2C=CC(C(O)C3CC=CCC3)N(Nc3ccccc3)C2C1=O` (stereo not given), the composite z-score in the experiment with Albumin (Bos taurus) was 0.598; in experiment [2], 0.351; in experiment [3], 0.0697; in [4], 0.715; in experiment [5], 2.75; in experiment [6], -0.147. The composite z-score was 1.3 with Sam68 (KHDRBS1); 0.912 in [7]; 0.955 in [8]; 0.674 in experiment [9]; 1.14 in experiment [10]; -0.198 in [11]. For the same molecule, the composite z-score in [12] came out at 0.678; in experiment [13] it was 1.28; in experiment [14], 0.769; in the experiment on Lefty1, 1.29; in [16], 1.24. The composite Z-score in [1] was -0.442 (inactive). Moreover, the z-score is 0.883 in [15] and 0.864 (inactive) in experiment [17].

Turning to `COCCOC(=O)N1C(=O)[C@@]2(c3cc(C#CCNC(N)=O)ccc31)[C@H](c1ccc(OCCO)cc1)N1[C@H](c3ccccc3)[C@H](c3ccccc3)OC(=O)[C@H]1[C@@H]2C(=O)Nc1nc2ccccc2s1`, the composite z-score was -0.76 in the experiment with Albumin (Bos taurus); -0.124 in experiment [2]; -0.126 in experiment [3]; 0.277 in [4]; 0.447 in [5]; 0.338 in [6]. For the same molecule, the composite z-score in the experiment on Sam68 (KHDRBS1) was 0.289; in experiment [7], 0.903; in experiment [8] it was 0.915; in experiment [9], 0.0799; in [10], -0.393; in experiment [11], 0.0616. Besides, the composite z-score came to 0.398 in [12]; 1.28 in experiment [13]; 0.779 in experiment [14]; 0.83 in the experiment on Lefty1; 0.755 in experiment [16]. The composite Z-score in [1] is -0.0202 (inactive). The z-score in experiment [15] was -2.32; in experiment [17], -3.42 (inactive).

With `COc1ccc(CCN2C(=O)[C@@]3(c4ccc([N+](=O)[O-])cc4)CC(=O)N(CC45CC6CC(CC(C6)C4)C5)[C@@H]3c3ccc(CO)cc32)cc1`, the composite z-score with Albumin (Bos taurus) was -0.181; in [2], 0.323; in [3], 0.0437; in experiment [4], 0.446; in experiment [5] it was 1.38; in experiment [6], -0.415. Moreover, the composite z-score in the experiment on Sam68 (KHDRBS1) was found to be 0.644; in experiment [7] it was 0.569; in experiment [8], 0.402; in [9] it was 0.286; in experiment [10], 0.415; in [11] it was 0.38. Besides, the composite z-score in [12] was 0.138; in [13], 0.572; in experiment [14], -0.0451; in the experiment with Lefty1 it was -0.531; in experiment [16] it was -0.0366. The composite Z-score in experiment [1] was 0.653 (inactive). Further, the z-score in [15] was 1.15; in experiment [17], -0.736 (inactive).
